# Values without a mark were called inactive.
# Experiments:
# Assay in all cases: log2 ratio of Biotin-Ahx-Ub-VS probe labelling (fragment/DMSO); higher = less target engagement (more negative = stronger competition), active = hit call of the paper (q ≤ 0.05, log2 ratio ≤ -1)
# Conditions in all cases: compound concentration: 200 uM; treatment time: 3 h
# USP34 = USP34 (UniProt Q70CQ2)
# How it was run: (§1)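 HEK293T lysate (495 µg per sample, in Tris/CHAPS/IGEPAL buffer with protease inhibitors) was exposed in triplicate for 3 h to fragment at 200 µM or to vehicle, then to Biotin-Ahx-Ub-VS at 0.5 µM final for 1 h. Labelled DUBs were enriched on NeutrAvidin, digested with LysC and trypsin, and analysed by diaPASEF LC-MS/MS. Spectronaut label-free quantities were normalised to the global median, and values are average log2 ratios of fragment over vehicle from an unpaired t-test. Only proteins with ≥2 unique peptides were used.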
# USP36 = target: T1, USP36 (UniProt Q9P275)
# T1 sequence (whole entry): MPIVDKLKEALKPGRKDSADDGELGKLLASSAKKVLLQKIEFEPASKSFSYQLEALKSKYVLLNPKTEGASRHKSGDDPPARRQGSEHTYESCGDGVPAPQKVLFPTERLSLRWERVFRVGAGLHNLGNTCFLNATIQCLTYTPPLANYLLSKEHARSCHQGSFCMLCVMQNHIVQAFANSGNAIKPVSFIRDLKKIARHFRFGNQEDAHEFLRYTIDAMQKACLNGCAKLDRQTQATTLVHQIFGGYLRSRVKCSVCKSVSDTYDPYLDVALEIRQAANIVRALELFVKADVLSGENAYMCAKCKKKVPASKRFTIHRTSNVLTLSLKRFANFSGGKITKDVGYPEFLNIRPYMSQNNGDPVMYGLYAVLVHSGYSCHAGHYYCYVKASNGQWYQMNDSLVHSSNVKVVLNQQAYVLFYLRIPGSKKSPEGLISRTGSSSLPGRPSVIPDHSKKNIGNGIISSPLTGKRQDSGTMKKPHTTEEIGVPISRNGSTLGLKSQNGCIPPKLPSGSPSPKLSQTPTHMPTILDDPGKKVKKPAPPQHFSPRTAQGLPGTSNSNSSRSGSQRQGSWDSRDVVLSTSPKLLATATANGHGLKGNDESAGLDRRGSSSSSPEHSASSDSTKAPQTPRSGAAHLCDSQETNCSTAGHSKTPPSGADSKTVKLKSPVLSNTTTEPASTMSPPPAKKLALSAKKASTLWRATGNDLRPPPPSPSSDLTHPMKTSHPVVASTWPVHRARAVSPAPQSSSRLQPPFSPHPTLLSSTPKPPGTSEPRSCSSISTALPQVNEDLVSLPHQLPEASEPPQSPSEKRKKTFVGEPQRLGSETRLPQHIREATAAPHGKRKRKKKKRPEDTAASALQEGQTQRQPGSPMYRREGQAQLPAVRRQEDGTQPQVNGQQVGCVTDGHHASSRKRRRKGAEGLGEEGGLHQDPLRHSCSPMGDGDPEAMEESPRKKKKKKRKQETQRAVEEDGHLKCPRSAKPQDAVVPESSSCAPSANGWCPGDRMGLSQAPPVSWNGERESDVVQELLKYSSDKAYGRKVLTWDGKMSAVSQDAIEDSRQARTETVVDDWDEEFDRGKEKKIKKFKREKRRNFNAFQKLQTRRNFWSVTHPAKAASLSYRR
# How it was run: as §1
# USP38 = target: T2, USP38 (UniProt Q8NB14)
# T2 sequence (whole entry): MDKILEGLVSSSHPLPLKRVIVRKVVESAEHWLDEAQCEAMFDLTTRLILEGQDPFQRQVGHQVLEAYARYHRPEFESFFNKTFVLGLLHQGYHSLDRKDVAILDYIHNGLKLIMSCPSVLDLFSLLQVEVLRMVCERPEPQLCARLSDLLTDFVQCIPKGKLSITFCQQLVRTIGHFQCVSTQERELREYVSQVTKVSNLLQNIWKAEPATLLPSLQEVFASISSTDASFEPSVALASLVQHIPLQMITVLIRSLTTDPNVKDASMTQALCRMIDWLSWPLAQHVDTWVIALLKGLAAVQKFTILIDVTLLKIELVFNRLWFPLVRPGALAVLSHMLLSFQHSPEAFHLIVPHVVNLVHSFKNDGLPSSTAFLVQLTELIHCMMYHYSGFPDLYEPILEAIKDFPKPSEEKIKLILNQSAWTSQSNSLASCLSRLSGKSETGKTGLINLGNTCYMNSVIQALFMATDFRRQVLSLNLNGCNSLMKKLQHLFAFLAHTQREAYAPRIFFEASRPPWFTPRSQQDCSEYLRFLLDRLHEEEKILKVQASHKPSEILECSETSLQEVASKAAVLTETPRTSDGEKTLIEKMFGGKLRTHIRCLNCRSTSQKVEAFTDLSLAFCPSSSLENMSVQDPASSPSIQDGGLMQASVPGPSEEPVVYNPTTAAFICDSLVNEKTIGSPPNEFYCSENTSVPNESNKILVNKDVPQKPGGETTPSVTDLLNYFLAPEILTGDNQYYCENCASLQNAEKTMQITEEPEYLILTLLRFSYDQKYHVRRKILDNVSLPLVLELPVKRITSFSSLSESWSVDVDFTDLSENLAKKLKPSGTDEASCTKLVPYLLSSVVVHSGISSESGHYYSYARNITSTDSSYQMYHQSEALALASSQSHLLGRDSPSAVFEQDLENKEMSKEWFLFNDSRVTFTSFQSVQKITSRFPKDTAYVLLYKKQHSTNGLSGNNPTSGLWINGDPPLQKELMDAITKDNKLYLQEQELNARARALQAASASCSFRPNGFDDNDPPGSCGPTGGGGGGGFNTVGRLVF
# How it was run: as §1
# USP39 = target: T3, USP39 (UniProt Q53GS9)
# T3 sequence (whole entry): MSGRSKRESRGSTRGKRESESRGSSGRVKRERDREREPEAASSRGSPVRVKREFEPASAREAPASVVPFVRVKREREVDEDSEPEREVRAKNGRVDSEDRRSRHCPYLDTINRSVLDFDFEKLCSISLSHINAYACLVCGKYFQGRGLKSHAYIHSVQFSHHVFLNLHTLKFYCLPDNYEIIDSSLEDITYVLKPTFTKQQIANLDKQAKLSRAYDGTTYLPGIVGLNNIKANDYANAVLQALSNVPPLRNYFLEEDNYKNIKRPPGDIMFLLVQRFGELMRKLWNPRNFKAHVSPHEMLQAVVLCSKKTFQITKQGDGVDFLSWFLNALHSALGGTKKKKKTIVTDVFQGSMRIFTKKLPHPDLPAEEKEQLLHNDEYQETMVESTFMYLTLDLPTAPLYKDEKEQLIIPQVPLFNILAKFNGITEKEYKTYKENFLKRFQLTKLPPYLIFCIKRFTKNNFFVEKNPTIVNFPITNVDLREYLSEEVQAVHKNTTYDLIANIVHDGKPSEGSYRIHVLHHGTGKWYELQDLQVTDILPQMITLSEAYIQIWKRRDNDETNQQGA
# How it was run: as §1
# USP4 = target: T4, USP4 (UniProt Q13107)
# T4 sequence (whole entry): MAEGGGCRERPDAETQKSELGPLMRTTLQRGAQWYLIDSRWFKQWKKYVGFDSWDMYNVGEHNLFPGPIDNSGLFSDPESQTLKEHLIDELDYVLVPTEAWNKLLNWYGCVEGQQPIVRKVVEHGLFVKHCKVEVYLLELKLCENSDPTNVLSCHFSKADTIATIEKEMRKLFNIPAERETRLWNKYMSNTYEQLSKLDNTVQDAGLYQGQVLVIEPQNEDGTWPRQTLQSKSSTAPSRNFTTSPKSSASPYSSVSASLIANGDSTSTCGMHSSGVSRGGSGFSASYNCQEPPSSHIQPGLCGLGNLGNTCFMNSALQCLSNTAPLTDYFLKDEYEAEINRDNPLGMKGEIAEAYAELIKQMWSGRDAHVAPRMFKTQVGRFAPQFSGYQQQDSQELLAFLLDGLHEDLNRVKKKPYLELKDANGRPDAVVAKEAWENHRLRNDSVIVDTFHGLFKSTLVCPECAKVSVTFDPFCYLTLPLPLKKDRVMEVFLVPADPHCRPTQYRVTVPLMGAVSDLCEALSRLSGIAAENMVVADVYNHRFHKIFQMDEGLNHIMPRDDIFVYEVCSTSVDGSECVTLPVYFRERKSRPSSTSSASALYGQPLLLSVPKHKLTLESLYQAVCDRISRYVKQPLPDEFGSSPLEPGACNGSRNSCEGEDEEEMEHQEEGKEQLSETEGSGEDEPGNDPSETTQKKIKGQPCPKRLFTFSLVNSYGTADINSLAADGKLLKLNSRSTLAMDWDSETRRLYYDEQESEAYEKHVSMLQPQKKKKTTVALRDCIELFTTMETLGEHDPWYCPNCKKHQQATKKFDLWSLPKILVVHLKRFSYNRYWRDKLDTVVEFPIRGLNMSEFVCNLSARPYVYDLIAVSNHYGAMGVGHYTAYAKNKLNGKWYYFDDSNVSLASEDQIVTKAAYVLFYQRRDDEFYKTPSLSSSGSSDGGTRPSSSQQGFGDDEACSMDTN
# How it was run: as §1
# Sequence of USP34 (Q70CQ2 whole entry, the tested form may be a part): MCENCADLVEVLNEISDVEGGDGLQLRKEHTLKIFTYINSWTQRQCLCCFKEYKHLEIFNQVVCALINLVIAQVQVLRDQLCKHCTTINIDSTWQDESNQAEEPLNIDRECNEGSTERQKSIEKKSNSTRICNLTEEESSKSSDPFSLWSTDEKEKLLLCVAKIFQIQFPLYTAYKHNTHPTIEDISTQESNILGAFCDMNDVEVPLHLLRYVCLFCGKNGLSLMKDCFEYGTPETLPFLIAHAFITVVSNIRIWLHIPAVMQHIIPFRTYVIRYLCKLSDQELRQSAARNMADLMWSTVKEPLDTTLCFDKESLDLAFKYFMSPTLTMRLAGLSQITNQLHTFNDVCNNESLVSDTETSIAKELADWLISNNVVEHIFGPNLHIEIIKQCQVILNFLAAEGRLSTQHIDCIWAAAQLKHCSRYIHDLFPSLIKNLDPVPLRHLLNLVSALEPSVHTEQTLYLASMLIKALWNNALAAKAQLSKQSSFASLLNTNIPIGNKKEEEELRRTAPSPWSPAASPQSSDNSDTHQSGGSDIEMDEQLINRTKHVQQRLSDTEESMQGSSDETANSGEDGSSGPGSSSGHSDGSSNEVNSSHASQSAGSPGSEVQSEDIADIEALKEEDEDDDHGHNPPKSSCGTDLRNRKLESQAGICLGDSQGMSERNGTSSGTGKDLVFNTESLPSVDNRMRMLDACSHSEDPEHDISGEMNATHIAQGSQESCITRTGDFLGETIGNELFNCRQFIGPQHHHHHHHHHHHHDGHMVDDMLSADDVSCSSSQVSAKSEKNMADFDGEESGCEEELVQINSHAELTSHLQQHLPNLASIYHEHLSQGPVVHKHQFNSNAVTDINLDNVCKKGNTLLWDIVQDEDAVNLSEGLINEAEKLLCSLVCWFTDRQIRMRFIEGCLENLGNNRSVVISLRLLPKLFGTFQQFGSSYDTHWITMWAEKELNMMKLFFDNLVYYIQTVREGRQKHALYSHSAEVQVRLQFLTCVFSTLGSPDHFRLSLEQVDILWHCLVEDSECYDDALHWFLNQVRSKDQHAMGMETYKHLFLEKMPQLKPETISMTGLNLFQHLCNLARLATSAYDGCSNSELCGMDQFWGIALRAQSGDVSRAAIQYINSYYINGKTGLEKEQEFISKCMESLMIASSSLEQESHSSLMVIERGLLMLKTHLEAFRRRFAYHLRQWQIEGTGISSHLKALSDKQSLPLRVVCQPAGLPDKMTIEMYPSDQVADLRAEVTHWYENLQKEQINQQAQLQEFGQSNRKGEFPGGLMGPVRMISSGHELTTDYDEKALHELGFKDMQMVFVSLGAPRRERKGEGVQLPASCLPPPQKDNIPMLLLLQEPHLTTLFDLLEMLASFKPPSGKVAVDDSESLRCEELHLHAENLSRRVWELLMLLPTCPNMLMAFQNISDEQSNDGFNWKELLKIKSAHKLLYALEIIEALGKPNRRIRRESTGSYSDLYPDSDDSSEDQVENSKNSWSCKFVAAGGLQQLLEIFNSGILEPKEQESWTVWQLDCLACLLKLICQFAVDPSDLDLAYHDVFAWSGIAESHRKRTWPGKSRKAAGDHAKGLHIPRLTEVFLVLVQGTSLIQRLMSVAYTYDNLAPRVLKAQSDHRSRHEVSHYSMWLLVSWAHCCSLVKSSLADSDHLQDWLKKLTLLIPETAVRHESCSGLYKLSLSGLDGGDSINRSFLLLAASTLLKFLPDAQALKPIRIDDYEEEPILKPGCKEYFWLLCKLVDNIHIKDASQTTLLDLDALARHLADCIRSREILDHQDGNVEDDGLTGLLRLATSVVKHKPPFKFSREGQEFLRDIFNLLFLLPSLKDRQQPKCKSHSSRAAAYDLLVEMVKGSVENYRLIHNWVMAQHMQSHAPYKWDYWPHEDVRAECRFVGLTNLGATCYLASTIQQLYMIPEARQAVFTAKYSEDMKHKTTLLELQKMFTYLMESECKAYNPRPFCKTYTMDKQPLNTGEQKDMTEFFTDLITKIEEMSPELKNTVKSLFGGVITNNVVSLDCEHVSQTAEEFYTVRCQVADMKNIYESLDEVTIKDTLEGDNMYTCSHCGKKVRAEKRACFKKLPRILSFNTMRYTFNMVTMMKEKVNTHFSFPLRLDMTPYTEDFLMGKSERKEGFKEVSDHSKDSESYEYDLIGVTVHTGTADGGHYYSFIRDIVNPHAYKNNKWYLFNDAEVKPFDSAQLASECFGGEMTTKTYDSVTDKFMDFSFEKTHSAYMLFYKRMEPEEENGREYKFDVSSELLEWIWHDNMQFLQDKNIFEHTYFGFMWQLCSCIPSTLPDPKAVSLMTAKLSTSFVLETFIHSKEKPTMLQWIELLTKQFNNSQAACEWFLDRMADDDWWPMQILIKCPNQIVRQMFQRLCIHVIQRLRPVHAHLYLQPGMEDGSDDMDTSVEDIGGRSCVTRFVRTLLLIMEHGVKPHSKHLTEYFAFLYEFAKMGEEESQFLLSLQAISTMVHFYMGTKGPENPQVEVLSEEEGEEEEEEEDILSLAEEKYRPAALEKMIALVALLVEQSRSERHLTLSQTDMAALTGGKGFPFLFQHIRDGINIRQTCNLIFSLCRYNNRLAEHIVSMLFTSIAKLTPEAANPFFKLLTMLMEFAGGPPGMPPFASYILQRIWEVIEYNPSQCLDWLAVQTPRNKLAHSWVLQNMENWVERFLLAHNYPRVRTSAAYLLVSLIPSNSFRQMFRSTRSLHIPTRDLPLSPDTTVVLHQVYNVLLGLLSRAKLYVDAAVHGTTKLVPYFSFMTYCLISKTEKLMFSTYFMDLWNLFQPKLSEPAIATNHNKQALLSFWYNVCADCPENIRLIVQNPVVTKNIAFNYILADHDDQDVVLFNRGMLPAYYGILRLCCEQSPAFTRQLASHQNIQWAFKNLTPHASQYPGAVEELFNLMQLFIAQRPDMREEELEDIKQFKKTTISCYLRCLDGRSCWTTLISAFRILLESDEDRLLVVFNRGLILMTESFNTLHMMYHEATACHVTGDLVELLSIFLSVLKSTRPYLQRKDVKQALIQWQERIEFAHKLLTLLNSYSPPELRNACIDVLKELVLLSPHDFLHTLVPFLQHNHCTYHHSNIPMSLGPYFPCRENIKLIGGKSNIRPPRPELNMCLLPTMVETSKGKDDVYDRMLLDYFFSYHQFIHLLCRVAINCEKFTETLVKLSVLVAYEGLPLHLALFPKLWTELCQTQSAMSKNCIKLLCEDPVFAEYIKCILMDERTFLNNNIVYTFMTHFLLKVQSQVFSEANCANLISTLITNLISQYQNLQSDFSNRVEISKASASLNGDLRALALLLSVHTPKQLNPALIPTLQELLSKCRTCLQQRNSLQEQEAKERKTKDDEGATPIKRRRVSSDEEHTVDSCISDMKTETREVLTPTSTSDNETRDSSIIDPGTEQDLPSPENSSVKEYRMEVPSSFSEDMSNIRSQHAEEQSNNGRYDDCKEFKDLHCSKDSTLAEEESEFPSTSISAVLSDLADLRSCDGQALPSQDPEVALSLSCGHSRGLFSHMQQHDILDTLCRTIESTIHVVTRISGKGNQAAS
compound,measurement,setting,value
O=C(CCl)N1CC=C(c2c[nH]c3ccccc23)CC1,log2 ratio of Biotin-Ahx-Ub-VS probe labelling,USP34,-0.9
same,log2 ratio of Biotin-Ahx-Ub-VS probe labelling,USP36,0.0858
same,log2 ratio of Biotin-Ahx-Ub-VS probe labelling,USP38,-0.476
same,log2 ratio of Biotin-Ahx-Ub-VS probe labelling,USP39,0.536
same,log2 ratio of Biotin-Ahx-Ub-VS probe labelling,USP4,-1.2 (active)
